Test results reported in the supplement of paper PMC11417369.
The full ranking holds about 25,000 sequences; the median of “ln(normalized median fluorescence intensity)” is about 9.7, and the highest 2% start at about 11. The sample as a whole holds a higher share of the highest values than the screen did.

System: PfAP2-HC AP2 domain (GST-tagged)
Test: gcPBM binding intensity (ln(normalized median fluorescence intensity)); higher = stronger DNA binding
Procedure, shortened: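 Binding intensity values are the highest Masliner-normalised natural-log median intensity among replicate spots of either probe orientation. The binding step lasted 1 h in 1× PBS with 1% milk, 0.2 mg/ml BSA, 0.5% salmon testes DNA and 0.03% Triton X-100, using GST-tagged P. falciparum DNA-binding domains expressed in E. coli on an Agilent 4 × 180k array of primer-extended double-stranded 36-bp intergenic genomic probes plus negative controls. Alexa488 anti-GST antibody and a 488 nm scan detected bound protein.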

| Sequence | gcPBM binding intensity (ln) |
| --- | --- |
| TACAAATATGGACACACACACATATTTATATTTATA [CACACA_site6420] | 11 |
| AAAAAAAAAAAAAACACACACACATAGACCTCCAAT [CACACA_site3563] | 11.3 |
| CAAAAAAACAAACACACACACACACCCATATATATA [CACACA_site3653] | 11.5 |
| TAAATAAAAAGACACACACACATATTTATATTTATA [CACACA_site7135] | 10.4 |
| TGCATATACGCAAGCACACATATATATATATATATA [CACACA_site1069] | 9.6 |
| AATATAAATTTATATTGTACATATTTTATTATATGT [XGTACX_site905] | 9.67 |
| CACGCATACAGACACACACACACACCCATATATATA [CACACA_site636] | 10.6 |
| TAATACTTAGAGAAAAGTACGTATGAACTTATGTAA [XGTACX_site5504] | 9.59 |
| TTTATTAATAGACACACACACACACGCAAAATAAAA [CACACA_site6255] | 11.2 |
| ACAAAAAAAAAAAAAAAAAAAAAAAAAAAATAATAA [CACACA_negctrl_site1640] | 9.18 |
| TTAAAAAAAAAACACACACACATACACATATATATA [CACACA_site3299] | 11.1 |
| ATAATAAGCAGACACACACACACAAAAAAAAAAAAA [CACACA_site6477] | 11 |
| TTCCACATTTTACAGACACACACAATTTATATTACG [CACACA_site8572] | 10.1 |
| ATGAAAAAATTTATATGTACTTAAAATATAATCATA [XGTACX_site1228] | 9.33 |
| AAAAAAAAAAAACACACACACATAGACCTCCAATAG [CACACA_site3562] | 10.3 |
| CAAAAGAAGGTAAACACACACACACCCATACAAAAA [CACACA_site3765] | 10.7 |
| ACAAATAAATAAATATGTACTTAATTATATAATTGA [XGTACX_site5626] | 9.5 |
| TAAGTATACGCATACACACACACACCCAAAAAAAAA [CACACA_site425] | 10.4 |
| AAAACAAATTAAAATCGTACAATTATAATGTTAATG [XGTACX_site180] | 9.7 |
| GCGAAATATTATTATAGTATACAAATACTTCTATGA [CACACA_negctrl_site197] | 9.51 |
| AGAAAAAAACAACATGCACACGCACCCACAAAAAAA [CACACA_site7908] | 10.4 |
| TATAAAAATAAGCACACACACAAATATAGATTTATT [CACACA_site6558] | 11.3 |
| AAATGTTCTTAAAAATGAATAATATATATATATATA [CACACA_negctrl_site796] | 9.41 |

| Sequence | gcPBM binding intensity (ln) |
| --- | --- |
| ATATAAGAAAAGCACACACACACAAAAAAAAAAAAA [CACACA_site2827] | 11.1 |
| TATTAAACGAAACACACACACACACCCATATATAAA [CACACA_site759] | 11.5 |
| ATATATCTATATGTGTGTACATATAAGTATTTATAT [XGTACX_site5333] | 9.87 |
| GTTACACAAACAAACACACACACACGCACGCACAAA [CACACA_site7191] | 11.3 |
| AAAATATATTAAGGCACACACATACATATTTATATA [CACACA_site7707] | 10.2 |
| AAAAAACAGACATACACACACACACGGATATTTATA [CACACA_site7570] | 11.4 |
| ATGAATAATTAATGATGTACTTAAAAAAAAAAATAT [XGTACX_site6346] | 9.53 |
| TATAAATAAAAACACACACACACATATATATATATA [CACACA_site2268] | 10.7 |
| TATATATATAAAAAAAGTACGTATTTAATAAAAATA [XGTACX_site4992] | 9.88 |
| TACATCTGTAATGTGTGTACATATATGTATATATTT [XGTACX_site1805] | 9.87 |
| AAAATGAACTCACGAGCACACACACCCATATATATA [CACACA_site8247] | 10.3 |
| TATAACTTTTTTAATACACACAAATATTTATTTATA [CACACA_site7425] | 9.61 |
| ACATATCTATCGTTTTTAATTGTATATTATTATAAC [TGCATGCA_negctrl_site144] | 9.76 |
| AAAAGGAAAAATATCACACATATATATATATATATA [CACACA_site5586] | 9.69 |
| CACAGACACGGACACACACACACACCCAGACACATA [CACACA_site4357] | 11.6 |
| TGTGCCCAAAATTATGCACACACCTAAAATTAATTT [CACACA_site2914] | 9.85 |
| AACAAACACGGACACACACACACACTAGAATGATTA [CACACA_site5364] | 10.7 |
| TTTTTAAATATAAACAAAAAAAAAAAATATATCAAT [XGTACX_negctrl_site328] | 9.43 |
| AAAAAAAAAAAAAAAACACACACAACACCCATACCT [CACACA_site9208] | 10.4 |
| AAGAAATAAATACATACACACATATATATATATATA [CACACA_site3362] | 10.3 |
| TCTCATAGGAAACACACACACACACCCACATATATA [CACACA_site1738] | 11 |
| TATAAATAAAAACACACACACATATATATATATATA [CACACA_site2319] | 10.4 |
| CTTATACATTATTAACGTACATGTTATATGAATAAC [XGTACX_site5752] | 9.6 |

| Sequence | gcPBM binding intensity (ln) |
| --- | --- |
| AAAAAAAAAAAACACACACACATATATATATATATA [CACACA_site732] | 11.1 |
| TTCTATATATAATATTGTACTTAATTATTTTATTTT [XGTACX_site2701] | 9.83 |
| AATACATATAAAAGTACACACACACCCATATATATA [CACACA_site8220] | 10.5 |
| ATATATCTATATAGAAATGTATATATATATATGTGT [TGCATGCA_negctrl_site349] | 9.77 |
| CCCCTCGAAATAATTTGTACGAATATATTGTCTGTA [XGTACX_site8308] | 9.68 |
| TGCAAGGAACAACACACACACACATAAATGTATATA [CACACA_site8149] | 11.4 |
| AAGGAATAATATAAAACACACACATAAATATAAATA [CACACA_site9115] | 11.4 |
| AATAAATATATATACACACCCATATATATATATATA [CACACA_site2595] | 9.63 |
| AAAAAGGATAAACACACACACACACCGATATATATA [CACACA_site8206] | 11 |
| CACCCCCACAGACACACACACACACCCATATATATA [CACACA_site364] | 10.6 |
| AAAAAAAATAATTTGCGTACATAAAAATTTATAGGA [XGTACX_site3016] | 9.58 |
| AAAATACACGCATACACACACACACGCGCACATATA [CACACA_site6448] | 10.6 |
| TACACGCTAAAATACACACACACACCCACATATATA [CACACA_site4153] | 10.6 |
| TTCTAATATATGCATACACACAAATGTGAATATACA [CACACA_site2142] | 9.83 |
| ATCAAGCACCAACACACACACACACCCCCACCCACA [CACACA_site370] | 11.3 |
| ATATATATTTTATTATGTACATATAAATATTACACA [XGTACX_site4062] | 9.57 |
| AAAAAAAAAAAACATACACACATACATACAGATATA [CACACA_site4681] | 10.1 |
| TAATAAAATAATATCACACATATTTATATATATTAT [CACACA_site5814] | 9.61 |
| ATATTACACATATATGCACACATTGTAGTTATTTAT [CACACA_site8843] | 9.99 |
| TCATAGTATAGACACACACACACACGCATATAAATA [CACACA_site6915] | 10.5 |
| GTAGACTGAAACCACACACACATATATAAATATATT [CACACA_site6433] | 10.4 |
| GATAATTACGGACACACACACACACGCACAACTAAA [CACACA_site7254] | 10.7 |
| AATAGTCGGGTGCATACACACCTTAAATATAATATA [CACACA_site8271] | 9.57 |

| Sequence | gcPBM binding intensity (ln) |
| --- | --- |
| ATAGTAAACGAAATAAAAAGATTAGCATAATATCCT [CACACA_negctrl_site1730] | 9.79 |
| AATATAATGCAATATACACACATATATTTCTCTTTT [CACACA_site7276] | 9.94 |
| ATATTTACCATTGTATGTACATATATAAAATATATC [XGTACX_site3237] | 9.69 |
| GGAATAACCAGACACACACACACATATATATATATA [CACACA_site3541] | 10.9 |
| TACATGTATAAATAAGCACACATGTGGATATGTACA [CACACA_site93] | 10 |
| TCATAGTATAAACACACACACACACCCATATATATA [CACACA_site8512] | 11 |
| AAGTATTATATATTTTGTACATATATAAAACCACAA [XGTACX_site5508] | 9.61 |
| GTATCTCATTATTCGTGTACTAAACACATAAAAATA [XGTACX_site2262] | 9.58 |
| GAAATAATTTCATATACACACATATACATACATACA [CACACA_site1358] | 9.95 |
| GTTTACATTTTAAGAAGTACAAAATTTATGGTTAAA [XGTACX_site450] | 9.42 |
| AAATATAAATATACTCGTACATATATATATATATAT [XGTACX_site6940] | 9.72 |
| ACTTCAAAAAAAAAAAAATATATATATATATATTAT [GTGCAC_negctrl_site158] | 9.33 |
| TACACAAGAAAATTCACACACACACCCATATATATA [CACACA_site3879] | 10.7 |
| TATTATTTTTCATATGCATGCAAAAATAAAAAAATA [TGCATGCA_site350] | 9.31 |
| ATATCATTAAAAGGATGTACATATGTGTATACAATA [XGTACX_site871] | 9.84 |
| AAATAGCCAAAAATCATGCACACCTAAAAAAAAAAA [CACACA_site2572] | 9.77 |
| AAATTGAGACAACAGGTGCATATAAATATACAGTGT [GTGCAC_site9634] | 9.79 |
| AAAAAAAAAAAACACACACACACATACCCATACATA [CACACA_site5575] | 11.3 |
| AAAATCACAAAACACACACACACAAAAAAAAAAAAA [CACACA_site1443] | 10.5 |
| TAAACACCCATATAAACACACATACATACATACATA [CACACA_site5383] | 10.4 |
| AAGTTAGTATTCTGCTGTACTTCTATATATAAGTGT [XGTACX_site7678] | 9.61 |
